This passage reports Potency, outcome and max response results from PubChem BioAssay (Tox21).

Assay [1] can be described thus: qHTS RealTime-Glo MT Cell Viability Assay in HEK293 cells - 40 hour (AID 1224874). Note: nearly all actives have a fitted effect of over 50% in size. Note: potency is the fitted concentration of half-maximal effect. The following applies: RealTime-Glo luminescence; max response: stronger effect = lower value. The procedure, abridged: (§1)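 Luminescence readout at each listed time point; HEK293, 600 cells/well, RealTime-Glo MT reagent added with cells; compounds pinned (23 nL in DMSO) after 5 h at 37 C; continuous culture at 37 C.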
Background: Quantitative high-throughput screening tests each substance at several concentrations.

Assay [2] is described as follows: qHTS RealTime-Glo MT Cell Viability Assay in HepG2 cells - 32 hour (AID 1224877). Note: nearly all actives have a fitted effect of over 55% in size. Note: potency is the fitted concentration of half-maximal effect. The procedure, abridged: (§2)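 HepG2 suspension premixed with RealTime-Glo reagents is plated at 600 cells per well and left 5 h at 37 C/5% CO2. Compounds in DMSO then go in, and bioluminescence reflecting viable cell number is recorded over 40 h.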
The nature of assay [3]: A CellTox Green Cytotoxicity Assay to monitor cytotoxicity in HepG2 cells - 24 hour (AID 1224878). Note: nearly all actives have a fitted effect of over 45% in size. Note: potency is the fitted concentration of half-maximal effect. The procedure, abridged:
(§3)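 HepG2, 600 cells/well premixed w/ CellTox Green; 5 h settle, 37 C/5% CO2; pintool cpd add (DMSO); 37 C, 40 h; fluorescence read at 0, 8, 16, 24, 32, 40 h.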

Assay [4] in a line: A CellTox Green Cytotoxicity Assay to monitor cytotoxicity in HepG2 cells - 40 hour (AID 1224879). Note: nearly all actives have a fitted effect of over 40% in size. Note: potency is the fitted concentration of half-maximal effect. The procedure, abridged:
as §3

A short description of assay [5]: qHTS RealTime-Glo MT Cell Viability Assay in HEK293 cells - 0 hour (AID 1224880). Note: top concentration of the series differs between compounds; nearly all actives have a fitted effect of over 45% in size. The gist of the method: as §1
The nature of assay [6]: A CellTox Green Cytotoxicity Assay to monitor cytotoxicity in HEK293 cells - 32 hour (AID 1224881). Note: nearly all actives have a fitted effect of over 40% in size. Note: potency is the fitted concentration of half-maximal effect. The procedure, abridged:
(§4)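 Read-out: fluorescence of a cell-impermeant cyanine dye staining DNA of dead cells, proportional to cytotoxicity. HEK293, 600 cells/well with reagent, compound (23 nL DMSO) added after 5 h; reads at 0, 8, 16, 24, 32, 40 h.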

Assay [7] is described as follows: A CellTox Green Cytotoxicity Assay to monitor cytotoxicity in HepG2 cells - 0 hour (AID 1224882). Note: nearly all actives have a fitted effect of over 35% in size. Note: potency is the fitted concentration of half-maximal effect. The gist of the method:
as §3

The nature of assay [8]: A CellTox Green Cytotoxicity Assay to monitor cytotoxicity in HepG2 cells - 32 hour (AID 1224883). Note: nearly all actives have a fitted effect of over 50% in size. Note: potency is the fitted concentration of half-maximal effect. The gist of the method: as §3
A short description of assay [9]: A CellTox Green Cytotoxicity Assay to monitor cytotoxicity in HEK293 cells - 8 hour (AID 1224884). Note: nearly all actives have a fitted effect of over 35% in size. Note: potency is the fitted concentration of half-maximal effect. The gist of the method: as §4
Assay [10] in a line: qHTS RealTime-Glo MT Cell Viability Assay in HepG2 cells - 16 hour (AID 1224885). Note: nearly all actives have a fitted effect of over 50% in size. Note: potency is the fitted concentration of half-maximal effect. The procedure, abridged:
as §2

A short description of assay [11]: qHTS RealTime-Glo MT Cell Viability Assay in HEK293 cells - 24 hour (AID 1224886). Note: nearly all actives have a fitted effect of over 50% in size. Note: potency is the fitted concentration of half-maximal effect. The gist of the method: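 Reads taken at 0, 8, 16, 24, 32 and 40 h from the same wells. HEK293 cells (600/well) carried RealTime-Glo reagents from seeding, with compound added after a 5 h settle at 37 C.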
Assay [12] can be described thus: qHTS RealTime-Glo MT Cell Viability Assay in HEK293 cells - 8 hour (AID 1224887). Note: nearly all actives have a fitted effect of over 50% in size. Note: potency is the fitted concentration of half-maximal effect. The gist of the method: as §1
Assay [13] in a line: A CellTox Green Cytotoxicity Assay to monitor cytotoxicity in HEK293 cells - 16 hour (AID 1224888). Note: nearly all actives have a fitted effect of over 35% in size. The gist of the method: as §4
A short description of assay [14]: qHTS RealTime-Glo MT Cell Viability Assay in HepG2 cells - 0 hour (AID 1224889). Note: nearly all actives have a fitted effect of over 50% in size. The procedure, abridged: as §2
Assay [15] in a line: qHTS assay to identify small molecule antagonists of the estrogen receptor alpha (ER-alpha) signaling pathway using the BG1 cell line in the presence of 0.1 nM 17-beta-estradiol - cell viability counter screen (AID 1259241). Note: nearly all actives have a fitted effect of over 40% in size. The gist of the method: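 In this screen, hormone-deprived VM7Luc4E2 cells were seeded at 4,000 per well, dosed with compound and 0.1 nM estradiol final, and incubated 22 hr at 37C and 5% CO2; fluorogenic live-cell protease signal reported viability.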

A short description of assay [16]: qHTS assay to identify small molecule antagonists of the androgen receptor (AR) signaling pathway using the MDA cell line in the presence of 0.5 nM R1881 - cell viability counter screen (AID 1259242). Note: nearly all actives have a fitted effect of over 45% in size. The gist of the method: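 Live-cell protease fluorescence, CellTiter-Fluor, 30 min at 37C. Cells: MDA-kb2, 3,000/well, preincubated 5 hr. Compounds plus 0.5 nM R1881 final, 16 hr, 37C, 0% CO2.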

Assay [17] can be described thus: A CellTox Green Cytotoxicity Assay to monitor cytotoxicity in HEK293 cells - 24 hour (AID 1224875). Note: series mostly up to about 77 µM; nearly all actives have a fitted effect of over 45% in size. The gist of the method:
as §4

Assay [18] concerns the target Androgen receptor (Homo sapiens) (UniProt P10275). The assay can be described thus: qHTS assay to identify small molecule antagonists of the androgen receptor (AR) signaling pathway using the MDA cell line in the presence of 0.5 nM R1881 (AID 1259243). Note: nearly all actives have a fitted effect of over 50% in size. The gist of the method:
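MDA-kb2, MMTV-luc (AR/GR elements); 3,000 cells/well; cpd + 0.5 nM R1881 final; 16 hr 37C, 0% CO2; ONE-Glo 30 min RT; luminescence.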

Assay [19] can be described thus: A CellTox Green Cytotoxicity Assay to monitor cytotoxicity in HepG2 cells - 8 hour (AID 1224890). Note: nearly all actives have a fitted effect of over 45% in size. The gist of the method: as §3
Assay [20] can be described thus: A CellTox Green Cytotoxicity Assay to monitor cytotoxicity in HepG2 cells - 16 hour (AID 1224876). Note: nearly all actives have a fitted effect of over 45% in size. Note: potency is the fitted concentration of half-maximal effect. The procedure, abridged: as §3

SMILES strings stand for the structures. Values joined by “and” are separate entries in the source; they are usually repeats but may differ in a detail not shown here. Equal entries are not always repeated. Inconclusive results are not listed. More than one record can exist for a structure, and the calls need not agree. Active and inactive are the calls of the source. Calls come from the whole dose curve; as a rule, active = well fitted curve in the direction sought with a large enough effect in the repeat runs; inconclusive = weak or mixed curves; inactive = no such curve, though single readings can be large; an effect the other way counts as inactive or inconclusive.
% is set by controls: 0 for no effect and ±100 for the full control effect.

Chain of Androgen receptor (Homo sapiens) (P10275 whole entry, looked up): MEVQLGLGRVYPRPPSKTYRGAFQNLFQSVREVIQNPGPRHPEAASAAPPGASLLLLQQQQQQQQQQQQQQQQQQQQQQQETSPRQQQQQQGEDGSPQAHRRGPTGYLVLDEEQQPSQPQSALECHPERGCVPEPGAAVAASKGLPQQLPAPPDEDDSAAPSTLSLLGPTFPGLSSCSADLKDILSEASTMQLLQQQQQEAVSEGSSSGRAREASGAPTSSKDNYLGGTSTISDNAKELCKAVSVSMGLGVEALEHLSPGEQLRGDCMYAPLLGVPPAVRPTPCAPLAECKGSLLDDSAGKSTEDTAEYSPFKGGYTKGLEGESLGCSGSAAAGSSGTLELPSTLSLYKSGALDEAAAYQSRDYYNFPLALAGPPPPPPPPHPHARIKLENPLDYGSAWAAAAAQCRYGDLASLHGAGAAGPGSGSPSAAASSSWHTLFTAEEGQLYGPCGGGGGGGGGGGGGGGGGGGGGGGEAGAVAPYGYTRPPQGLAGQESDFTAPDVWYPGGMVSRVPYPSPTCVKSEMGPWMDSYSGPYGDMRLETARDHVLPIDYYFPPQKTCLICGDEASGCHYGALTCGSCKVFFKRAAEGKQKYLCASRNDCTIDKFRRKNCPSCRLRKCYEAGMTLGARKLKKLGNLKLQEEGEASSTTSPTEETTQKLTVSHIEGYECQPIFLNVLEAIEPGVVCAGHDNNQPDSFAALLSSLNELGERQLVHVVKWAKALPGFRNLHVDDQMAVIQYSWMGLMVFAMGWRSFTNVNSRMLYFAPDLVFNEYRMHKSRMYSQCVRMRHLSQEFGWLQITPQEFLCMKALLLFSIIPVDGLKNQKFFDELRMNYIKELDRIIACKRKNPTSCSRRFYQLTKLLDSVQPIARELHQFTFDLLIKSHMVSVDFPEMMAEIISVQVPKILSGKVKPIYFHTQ

For the molecule `C=CCOC(Cn1ccnc1)c1ccc(Cl)cc1Cl` (stereo not drawn), the Potency in [1] is 17.4 µM (active) and 38.9 µM (active); in assay [3], 49.1 µM (active); in assay [4], 49.1 µM (active); in assay [6] it was 55.1 µM (active) and inactive; in assay [8] it was 49.1 µM (active) and 54.9 µM (active); in [11], 24.6 µM (active). The Potency result in [2], in assay [7], in assay [9], in assay [10], in assay [12] and in assay [13] was “inactive” throughout. The Potency result in [14], in assay [15] and in assay [16] was “inactive” throughout. Also, the molecule was classed as inactive in [5].

Consider `Cc1cc(Cl)ccc1N`, for which the max response in assay [1] was 9.86% (inactive) and 3.76% (inactive) and 5.35% (inactive). In addition, the Potency entry in assay [2], in assay [10], in [11], in [12], in assay [14] and in assay [15] was “inactive” throughout. Besides, the Potency entry in assay [16] was “inactive”. The Potency result was “inactive and 38.9 µM (active)” in assay [3]; “inactive and 38.9 µM (active)” in assay [4]; “inactive and 38.9 µM (active)” in assay [6]; “inactive and 38.9 µM (active)” in assay [7]; “inactive and 38.9 µM (active)” in assay [8]; “inactive and 34.7 µM (active)” in [9]. The molecule was classed as inactive in assay [5].

`Cc1cc(Cl)ccc1OCC(=O)O`: the max response in [1] was 23.3% (inactive) and 12.2% (inactive) and 10.9% (inactive). Moreover, the Potency result in assay [17], in assay [2], in [3], in [4], in assay [6] and in assay [7] was “inactive” throughout. Further, the Potency entry in [9], in assay [10], in assay [11], in [12], in [13] and in [14] was “inactive” throughout. For the same molecule, the Potency result in assay [15], in [16] and in assay [18] was “inactive” in each case. Further, in assay [5], the molecule was classed as inactive.

For the molecule `CCCC[n+]1ccc(C)cc1`, the Potency result in assay [2], in assay [7], in assay [10], in assay [14], in assay [19] and in assay [15] was “inactive” each time. Besides, the Potency entry in [16] was “inactive”. The Potency result is “inactive and 48.7 µM (active)” in [3]; “inactive and 48.7 µM (active)” in assay [4]; “inactive and 21.8 µM (active)” in assay [6]; “inactive and 48.7 µM (active)” in assay [8]; “inactive and 21.8 µM (active)” in [9]; 43.4 µM (active) and inactive in [11]. In addition, the Potency in assay [12] was 30.7 µM (active) and inactive. Further, the call in [5] was inactive.

As for `CCCCCCCCCCCCn1cc[n+](C)c1`, the max response in [1] is 14.2% (inactive). Also, the molecule was classed as inactive in [5]. The Potency result in [7], in [12], in [14] and in assay [15] was “inactive” throughout. Further, in assay [9], the Potency result was “inactive and 55.9 µM (active)”.

`Nc1ccc(-c2ccc(N)c(Cl)c2)cc1Cl`: the Potency was 12.4 µM (active) and 14.4 µM (active) and 12.3 µM (active) in [1]; “inactive and 43.6 µM (active)” in assay [20]; “inactive and 49 µM (active)” in assay [2]; “inactive and 27.5 µM (active)” in assay [3]; 15.6 µM (active) and 12.9 µM (active) and 27.5 µM (active) in [4]; “inactive and 49 µM (active)” in [6]. Besides, the Potency result in [7] is “inactive and 43.6 µM (active)”; in [9] it was “inactive and 49 µM (active)”; in assay [10], “inactive and 49 µM (active)”; in assay [11], 15.6 µM (active) and 24.5 µM (active); in [12] it was 24.5 µM (active). Further, the molecule was called inactive in assay [5]. In addition, the Potency entry in assay [14], in [15] and in assay [16] was “inactive” each time.

Consider `CCC[N+]1(C)CCCC1`, for which the Potency entry in assay [17], in assay [20], in [3], in [4], in assay [6] and in [7] was “inactive” throughout. The Potency entry in [8], in [9], in assay [10], in assay [11], in [12] and in [13] was “inactive” throughout. Besides, the Potency entry in assay [14], in [19], in assay [15] and in assay [16] was “inactive” each time. Also, the Potency result in assay [2] was “inactive and 49.3 µM (active)”. Besides, the molecule was called inactive in assay [5].
